The source made the active and inactive calls.
Assays:
[1] = biological target: Albumin (Bos taurus) (UniProt P02769); test: compounds binding labelled BSA control protein – biochemical, small-molecule microarray, Alexa647 label, 635/667 nm fluorescence, artefact control for SMM control protein annotation, profiling panel (AID 1118); conditions: BSA-A647 binding, fluorescence 635 nm, higher = more signal;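 further: score merges 667 nm emission intensity and signal-to-noise per printed compound spot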
[2] = probe aXIP binding to arrayed compounds – biochemical, NeuroSMM set, 635/667 nm fluorescence, primary screen (AID 1119); conditions: small-molecule microarray, higher = more signal, called active from +8 up or from −8 down;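 further: probe is the protein aXip251-270 applied at 1 µg/mL to compound-printed slides; binding of probe to printed compounds measured as 667 nm fluorescence plus signal to noise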
[3] = probe aNOTCH3 binding on compound microarray – biochemical, small-molecule microarray, 635/667 nm fluorescence, primary screen (AID 1120); conditions: higher = more signal;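 further: probe is a biotin-tagged antibody raised against NOTCH3 rather than NOTCH3 protein; score merges spot fluorescence near 667 nm with spot signal to noise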
[4] = probe aNOTCH2 binding on compound microarray – biochemical, small-molecule microarray, 635/667 nm fluorescence, primary screen (AID 1121); conditions: higher = more signal;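 further: score merges feature fluorescence read at 667 nm with its signal to noise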
[5] = biological target: Carbonic anhydrase 2 (Homo sapiens) (UniProt P00918); test: compounds binding carbonic anhydrase 2 – biochemical, small-molecule microarray, Alexa647-labelled CAII, profiling panel (AID 1122); conditions: CAII-A647 binding fluorescence, higher = more signal
[6] = COS7 lysate on small-molecule microarray, probe aHis, 635 nm (AID 1123); conditions: COS7 cell lysate, fluorescence, higher = more signal;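 further: z-score combines 667nm fluorescence intensity with signal-to-noise per printed compound spot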
[7] = probe aLAP1 signal on lysate-treated microarray – cell lysate, small-molecule microarray, COS7 lysate, primary screen (AID 1124); conditions: probe aLAP1, fluorescence, higher = more signal;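 further: lysate comes from COS7 cells expressing LAP1 and is applied at 0.3 µg/mL; score merges spot fluorescence near 667 nm with signal-to-noise over triplicate slides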
[8] = tested on: Sam68 (KHDRBS1); test: compounds binding KHDRBS1 protein – biochemical, small-molecule microarray, 635 nm fluorescence, primary screen (AID 1125); conditions: higher = more signal;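 further: score merges 667 nm channel intensity with signal to noise over triplicate slides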
[9] = tested on: Chordin-like protein 2 (CHRDL2); test: compounds binding chordin-like 2 – biochemical, small-molecule microarray, 635 nm fluorescence, primary screen (AID 1126); conditions: fluorescence 635 nm, higher = more signal;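 further: printed compound slides probed with Chrdl2 protein at 4 µg/mL for 1 h at 4 C; score merges 667 nm emission intensity with signal to noise over three replicate slides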
[10] = biological target: Concanavalin-A (Canavalia ensiformis) (UniProt P02866); test: compounds binding concanavalin A lectin – biochemical, small-molecule microarray, Alexa647 label, 635 nm, artefact control for SMM control protein annotation, primary screen (AID 1127); conditions: ConA-A647 binding fluorescence, higher = more signal;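 further: z combines 667 nm emission intensity with signal-to-noise across three replicate slides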
[11] = compounds binding Alexa647 anti-His antibody – biochemical, small-molecule microarray, 635 nm fluorescence, artefact control for SMM control protein annotation, primary screen (AID 1128); conditions: higher = more signal;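 further: score merges feature fluorescence with signal-to-noise for each printed compound spot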
[12] = tested on: Human papillomavirus type 1a E7 protein (residues 1-88); test: HPV1a E7 small-molecule binders, primary screen, biochemical, small-molecule microarray, residues 1-88, 635 nm (AID 1129); conditions: small-molecule microarray binding, fluorescence 635 nm; higher = more signal
[13] = biological target: Focal adhesion kinase 1 (Homo sapiens) (UniProt Q05397); test: PTK2 protein binding on printed compound slides – biochemical, small-molecule microarray, 635/667 nm fluorescence, BSA, DTT, primary screen (AID 1130); conditions: 635 nm fluorescence, higher = more signal;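 further: composite of spot emission at 667 nm and signal to noise over triplicate slides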
[14] = tested on: Fibrinogen (Alexa647-labelled); test: Alexa647-fibrinogen binding to printed small molecules – biochemical, small-molecule microarray, 635/667 nm fluorescence, artefact control for SMM control-protein annotation, profiling panel (AID 1131); conditions: fibrinogen-A647 binding fluorescence, higher = more signal;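 further: z-score merges 667 nm fluorescence with per-spot signal-to-noise over triplicate slides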
[15] = biological target: Follistatin (Homo sapiens) (UniProt P19883); test: FST protein binding to printed compounds – biochemical, small-molecule microarray, 635/667 nm fluorescence, primary screen (AID 1132); conditions: 635 nm fluorescence, higher = more signal
[16] = biological target: Fibroblast growth factor 2 (Homo sapiens) (UniProt P09038); test: basic fibroblast growth factor binding to printed compounds – biochemical, small-molecule microarray, 635/667 nm fluorescence, primary screen (AID 1133); conditions: FGF2, fluorescence 635/667, higher = more signal
[17] = JC-1 mitochondrial potential readout, lung cancer cells – cell-based, A549, JC-1 fluorescence, basal, 24 h, 100 nL, profiling panel (AID 1138); conditions: higher = more signal;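 further: A549 lung adenocarcinoma cells under basal conditions with no added stimulus; test concentration not given here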
[18] = tested on: Lefty1; test: Lefty1 protein binding to printed compounds – biochemical, small-molecule microarray, 635/667 nm fluorescence, primary screen (AID 1139); conditions: fluorescence 635/667, higher = more signal
[19] = tested on: wheat germ agglutinin (Triticum aestivum), Alexa647-labelled; test: Alexa647-WGA lectin binding to printed small molecules – biochemical, small-molecule microarray, 635/667 nm fluorescence, artefact control for SMM control-protein annotation, profiling panel (AID 1140); conditions: WGA-A647 binding, 635 nm fluorescence, higher = more signal;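 further: score merges 667 nm feature emission with signal to noise over triplicate slides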
[20] = biological target: Luciferin 4-monooxygenase (Photinus pyralis) (UniProt P08659); test: inhibition of purified Photinus pyralis luciferase – biochemical, luminescence, purified enzyme, 2006 set, primary screen (AID 1141); conditions: purified firefly luciferase, SteadyGlo luminescence, 30 min; higher = more signal, called active from +8 up or from −8 down;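 further: cell-free assay with purified firefly luciferase at 100 ng per well in PBS; test concentration not given here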
Sequence of Luciferin 4-monooxygenase (Photinus pyralis) (P08659 whole entry, looked up): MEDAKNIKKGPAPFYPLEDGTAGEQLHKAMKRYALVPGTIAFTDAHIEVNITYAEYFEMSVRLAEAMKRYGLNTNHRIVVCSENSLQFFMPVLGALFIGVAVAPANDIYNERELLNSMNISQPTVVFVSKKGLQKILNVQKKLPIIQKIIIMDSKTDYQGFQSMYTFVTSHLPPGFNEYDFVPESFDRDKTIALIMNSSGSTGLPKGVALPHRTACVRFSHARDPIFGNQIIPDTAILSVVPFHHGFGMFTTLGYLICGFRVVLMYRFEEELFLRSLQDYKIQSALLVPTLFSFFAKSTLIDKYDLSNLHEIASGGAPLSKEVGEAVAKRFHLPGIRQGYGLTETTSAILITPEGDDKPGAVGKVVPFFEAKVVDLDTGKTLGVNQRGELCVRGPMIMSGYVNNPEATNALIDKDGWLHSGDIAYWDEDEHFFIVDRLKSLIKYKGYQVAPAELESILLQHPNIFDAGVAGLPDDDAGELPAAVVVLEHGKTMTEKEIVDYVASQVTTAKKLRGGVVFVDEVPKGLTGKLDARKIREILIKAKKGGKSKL

Sequence of Focal adhesion kinase 1 (Homo sapiens) (Q05397 whole entry, looked up): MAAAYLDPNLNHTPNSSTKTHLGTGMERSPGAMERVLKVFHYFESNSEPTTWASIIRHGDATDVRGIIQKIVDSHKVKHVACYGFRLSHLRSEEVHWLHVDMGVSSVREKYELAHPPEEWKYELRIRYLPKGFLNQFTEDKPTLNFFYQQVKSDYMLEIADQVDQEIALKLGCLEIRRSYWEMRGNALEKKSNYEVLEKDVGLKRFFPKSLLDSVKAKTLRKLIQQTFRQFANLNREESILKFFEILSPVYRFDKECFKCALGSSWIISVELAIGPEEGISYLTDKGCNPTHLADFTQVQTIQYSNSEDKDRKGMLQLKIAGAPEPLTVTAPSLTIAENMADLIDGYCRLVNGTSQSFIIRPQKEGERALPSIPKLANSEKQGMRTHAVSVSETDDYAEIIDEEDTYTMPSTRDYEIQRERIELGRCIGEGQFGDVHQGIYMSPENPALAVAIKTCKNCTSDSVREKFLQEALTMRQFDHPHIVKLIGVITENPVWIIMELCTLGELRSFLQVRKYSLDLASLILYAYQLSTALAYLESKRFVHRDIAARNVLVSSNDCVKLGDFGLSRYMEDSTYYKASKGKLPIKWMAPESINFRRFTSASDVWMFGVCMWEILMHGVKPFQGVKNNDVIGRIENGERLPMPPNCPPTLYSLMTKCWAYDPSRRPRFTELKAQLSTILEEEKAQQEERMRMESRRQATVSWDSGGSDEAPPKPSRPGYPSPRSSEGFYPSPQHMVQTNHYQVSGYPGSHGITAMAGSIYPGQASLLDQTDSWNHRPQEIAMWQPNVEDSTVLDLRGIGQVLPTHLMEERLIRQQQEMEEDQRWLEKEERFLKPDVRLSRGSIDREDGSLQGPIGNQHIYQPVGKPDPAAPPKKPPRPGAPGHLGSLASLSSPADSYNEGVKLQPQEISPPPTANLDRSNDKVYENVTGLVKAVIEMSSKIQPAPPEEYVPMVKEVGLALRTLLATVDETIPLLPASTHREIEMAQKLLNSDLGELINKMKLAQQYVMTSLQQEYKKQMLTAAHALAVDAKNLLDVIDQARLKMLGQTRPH
Sequence of Concanavalin-A (Canavalia ensiformis) (P02866 whole entry, looked up): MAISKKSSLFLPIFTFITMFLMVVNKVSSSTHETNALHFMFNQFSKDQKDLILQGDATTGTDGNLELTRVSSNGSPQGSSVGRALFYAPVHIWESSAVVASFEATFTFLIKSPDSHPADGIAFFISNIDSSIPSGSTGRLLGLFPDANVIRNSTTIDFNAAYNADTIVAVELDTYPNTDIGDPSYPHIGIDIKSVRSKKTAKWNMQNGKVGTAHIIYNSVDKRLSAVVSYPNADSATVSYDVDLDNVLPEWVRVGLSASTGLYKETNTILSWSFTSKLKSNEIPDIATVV
Sequence of Albumin (Bos taurus) (P02769 whole entry, looked up): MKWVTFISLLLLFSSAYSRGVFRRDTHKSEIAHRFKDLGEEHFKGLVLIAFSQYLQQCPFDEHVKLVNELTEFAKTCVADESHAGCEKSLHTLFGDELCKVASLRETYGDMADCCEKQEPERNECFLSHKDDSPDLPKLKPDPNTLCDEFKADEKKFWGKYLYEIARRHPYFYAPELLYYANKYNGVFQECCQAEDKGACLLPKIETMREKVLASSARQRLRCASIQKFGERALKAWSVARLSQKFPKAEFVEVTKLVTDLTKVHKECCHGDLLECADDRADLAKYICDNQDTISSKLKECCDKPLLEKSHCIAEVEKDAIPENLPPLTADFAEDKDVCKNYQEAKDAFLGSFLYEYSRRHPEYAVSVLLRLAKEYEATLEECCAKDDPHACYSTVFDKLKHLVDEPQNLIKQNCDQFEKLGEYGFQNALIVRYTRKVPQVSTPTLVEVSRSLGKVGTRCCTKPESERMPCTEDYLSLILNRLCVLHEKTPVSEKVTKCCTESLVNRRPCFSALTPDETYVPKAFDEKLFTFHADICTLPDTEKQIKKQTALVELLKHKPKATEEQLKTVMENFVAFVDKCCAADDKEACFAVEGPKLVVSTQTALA
Sequence of Follistatin (Homo sapiens) (P19883 whole entry, looked up): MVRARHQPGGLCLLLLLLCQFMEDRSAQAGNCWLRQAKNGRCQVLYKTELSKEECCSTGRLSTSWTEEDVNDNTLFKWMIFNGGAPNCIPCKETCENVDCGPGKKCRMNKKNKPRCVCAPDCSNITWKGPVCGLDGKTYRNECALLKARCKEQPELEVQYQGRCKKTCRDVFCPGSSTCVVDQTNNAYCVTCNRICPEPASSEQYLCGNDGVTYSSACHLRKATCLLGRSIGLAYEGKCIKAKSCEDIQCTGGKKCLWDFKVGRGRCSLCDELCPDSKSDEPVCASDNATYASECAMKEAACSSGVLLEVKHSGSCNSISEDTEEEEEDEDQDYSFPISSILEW
Sequence of Fibroblast growth factor 2 (Homo sapiens) (P09038 whole entry, looked up): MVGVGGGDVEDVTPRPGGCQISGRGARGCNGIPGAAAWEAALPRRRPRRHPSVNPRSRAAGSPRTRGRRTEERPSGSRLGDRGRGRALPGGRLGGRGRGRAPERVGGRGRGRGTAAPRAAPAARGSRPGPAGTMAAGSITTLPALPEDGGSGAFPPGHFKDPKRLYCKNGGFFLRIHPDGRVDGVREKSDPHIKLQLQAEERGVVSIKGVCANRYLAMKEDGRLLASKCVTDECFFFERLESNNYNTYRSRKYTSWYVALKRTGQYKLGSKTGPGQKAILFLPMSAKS

Row | SMILES | composite z-score [1] | composite Z-score [2] | composite z-score [3] | composite z-score [4] | composite z-score [5] | composite z-score [6] | composite z-score [7] | composite z-score [8] | composite z-score [9] | composite z-score [10] | composite z-score [11] | composite z-score [12] | composite z-score [13] | composite z-score [14] | composite z-score [15] | composite z-score [16] | z-score [17] | composite z-score [18] | composite z-score [19] | z-score [20]
1 | CN(C)CCCC[C@@H]1NC(=O)[C@@H]2C[C@H](C(=O)NCCCCCCN)[C@H](c3cccc(OCCO)c3)N2C1=O | 0.839 | 0.938 (inactive) | 1.07 | 0.308 | 0.632 | 3.25 | 0.495 | 1.3 | 0.299 | 1.13 | 3.34 | 1.2 | 1.48 | 0.936 | 0.861 | 0.357 | -0.9 | 0.409 | 1.49 | 0.132 (inactive)
2 | COc1ccc([C@H]2OC[C@@H]3C[C@@H](Cc4ccccc4)C(=O)N32)cc1 | -0.127 | 0.584 (inactive) | 0.111 | -0.164 | 0.796 | 0.39 | -0.123 | 0.338 | 0.377 | 0.143 | 1.3 | 0.527 | -0.181 | -0.0072 | 0.62 | 0.91 | 1.25 | 1.08 | 0.208 | 0.0077 (inactive)
3 | O=C1C2C=CC(C(O)c3cc(C(F)(F)F)cc(C(F)(F)F)c3)N(n3cnnc3)C2C(=O)N1Cc1ccccc1 (stereo not given) | 0.184 | -0.0461 (inactive) | -0.0391 | 0.392 | 0.68 | 1.58 | -0.0088 | 0.824 | -1.04 | 0.516 | 0.955 | -0.269 | -0.176 | 0.889 | -0.192 | -0.794 | -1.57 | -0.264 | 1.05 | 1.46 (inactive)
4 | COc1cc2c(cc1O)C(c1cccs1)N(C)CC2 (stereo not given) | 0.393 | -0.0667 (inactive) | -0.28 | -0.182 | 0.311 | 0.0056 | -0.465 | -1.2 | -0.231 | -1.2 | -1 | -1.33 | 0.756 | -0.861 | -0.123 | -0.0571 | -0.278 | -0.574 | -1.05 | 0.146 (inactive)
5 | CC1(C)[C@@H]2CC(C(O)C3C=CC4C(=O)N(c5ccccc5)C(=O)C4N3Nc3ccc([N+](=O)[O-])cc3)=C[C@H]1C2 (stereo not given in full) | 0.973 | 0.131 (inactive) | 0.101 | -0.106 | 0.425 | 2.8 | 0.0175 | 1.33 | 0.649 | 1.17 | 1.11 | 1.27 | 0.368 | 1.04 | 1.16 | 0.488 | -1.25 | 0.619 | 0.728 | 0.285 (inactive)

Reference: PubChem BioAssay
